# PubChem BioAssay
# Active and inactive are the calls of the source.
# Assays:
# [1] = E. coli DRC41 culture turbidity changes, primary screen, E. coli filamentation inducer project, strain DRC41, OD650, 48 h (AID 1152);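 note: E. coli MC1000 strain DRC41 lacking acrAB efflux pump and sulA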; conditions: E. coli DRC41 (acrAB sulA), higher = more signal, called active from +8 up or from −8 down
# [2] = small-molecule binders of probe aLefty1, primary screen, biochemical, small-molecule microarray, 635/667 nm fluorescence (AID 1153); conditions: higher = more signal;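 note: score merges spot fluorescence with signal-to-noise ratio from the scanned slide images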
# [3] = PSAC antagonists in infected red cells, primary screen, cell-based, P. falciparum Indochina, OD700, 1 h (AID 1154); conditions: P. falciparum Indochina infected RBC osmotic lysis, higher = more signal, called active from +8 up or from −8 down
# [4] = PSAC antagonists in infected red cells, primary screen, cell-based, P. falciparum Indochina, OD700, 2 h (AID 1155);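 note: lysis reports solute entry through the parasite surface anion channel PSAC; channel blockers reduce lysis of infected cells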; conditions: P. falciparum Indochina infected erythrocytes, osmotic lysis OD700; higher = more signal, called active from +8 up or from −8 down
# [5] = osmotic lysis modulators in infected erythrocytes, primary screen, PSAC antagonist project, cell-based, P. falciparum Indochina, OD700, 3 h (AID 1156); conditions: higher = more signal, called active from +8 up or from −8 down
# [6] = PSAC antagonists in infected red cells, primary screen, cell-based, P. falciparum Indochina, OD700, 18 h (AID 1157); conditions: P. falciparum Indochina infected erythrocytes, osmotic lysis OD700, 18 h; higher = more signal, called active from +8 up or from −8 down
# [7] = modulators of S6 phosphorylation in cells, primary screen, cell-based, A549, cytoblot, luminescence, serum-stimulated (AID 1158); conditions: A549 phospho-S6 cytoblot, 5 h, higher = more signal;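 note: serum-stimulated A549 lung adenocarcinoma cells; signal is phosphorylated S6 detected by cytoblot immunostaining with HRP secondary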
# [8] = target: NADPH oxidase 2 (Homo sapiens) (UniProt P04839); experiment: NOX2-dependent H2O2 signal modulators, primary screen, NOX inhibitor project, cell-based, HEK293-NOX2, PMA-stimulated, Amplex Red fluorescence (AID 1159); conditions: 45 min, higher = more signal, called active from +8 up or from −8 down; note: test concentration not given here
# [9] = target: NADPH oxidase 4 (Homo sapiens) (UniProt Q9NPH5); experiment: NOX4-dependent H2O2 signal modulators, primary screen, NOX inhibitor project, cell-based, HEK293-NOX4, tetracycline-induced, Amplex Red fluorescence (AID 1160); conditions: 45 min, higher = more signal, called active from +8 up or from −8 down
# [10] = target: NADPH oxidase 5 (Homo sapiens) (UniProt Q96PH1); experiment: NOX5-dependent H2O2 signal modulators, primary screen, NOX inhibitor project, cell-based, HEK293-NOX5, Amplex Red fluorescence (AID 1161); conditions: HEK293-NOX5, ionomycin, 45 min, higher = more signal
# [11] = A549 cell viability effects, profiling panel, calcein-AM fluorescence, 48 h, basal (AID 1162); conditions: higher = more signal; note: test concentration not given here
# [12] = adipocyte viability effects, profiling panel, cell-based, 3T3-L1 adipocytes, calcein-AM fluorescence, 48 h, basal (AID 1163); conditions: 3T3-L1 adipocytes viability, higher = more signal; note: test concentration not given here
# [13] = HepG2 cell viability effects, profiling panel, calcein-AM fluorescence, 48 h, basal (AID 1164); conditions: higher = more signal; note: test concentration not given here
# [14] = MM1S cell viability effects, profiling panel, calcein-AM fluorescence, 48 h, basal (AID 1165); conditions: higher = more signal;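 note: viability of MM1S multiple myeloma cells under basal unstimulated conditions; test concentration not given here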
# [15] = basal RPMI8226 viability, no added stimulus, profiling panel, cell-based, calcein-AM fluorescence, 48 h, PK04 Diversity Set (AID 1166); conditions: RPMI8226 myeloma viability, higher = more signal;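 note: cells grown under basal conditions without added stimulus; test concentration not given here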
# [16] = basal HepG2 mitochondrial membrane potential changes, profiling panel, cell-based, JC-1 fluorescence, 24 h, 100 nL compound (AID 1167); conditions: higher = more signal; note: test concentration not given here
# [17] = basal 3T3-L1 adipocyte mitochondrial potential changes, profiling panel, cell-based, JC-1 fluorescence, 3T3-L1 adipocytes, 24 h, 100 nL compound (AID 1168); conditions: JC-1 mitochondrial fluorescence, higher = more signal, called active from +8 up or from −8 down; note: test concentration not given here
# [18] = basal RPMI8226 mitochondrial membrane potential changes, profiling panel, cell-based, JC-1 fluorescence, 24 h, 100 nL compound (AID 1169); conditions: RPMI8226 myeloma, JC-1 mitochondrial potential fluorescence, higher = more signal; note: test concentration not given here
# [19] = basal MM1S mitochondrial membrane potential changes, profiling panel, cell-based, JC-1 fluorescence, 24 h, 100 nL compound (AID 1170); conditions: higher = more signal; note: test concentration not given here
# [20] = A549 lung cancer cell viability effects, profiling panel, resazurin fluorescence, 24 h, PK04 Diversity Set (AID 1171); conditions: higher = more signal, called active from +8 up or from −8 down; note: test concentration not given here
# Chain of NADPH oxidase 2 (Homo sapiens) (P04839 whole entry, looked up): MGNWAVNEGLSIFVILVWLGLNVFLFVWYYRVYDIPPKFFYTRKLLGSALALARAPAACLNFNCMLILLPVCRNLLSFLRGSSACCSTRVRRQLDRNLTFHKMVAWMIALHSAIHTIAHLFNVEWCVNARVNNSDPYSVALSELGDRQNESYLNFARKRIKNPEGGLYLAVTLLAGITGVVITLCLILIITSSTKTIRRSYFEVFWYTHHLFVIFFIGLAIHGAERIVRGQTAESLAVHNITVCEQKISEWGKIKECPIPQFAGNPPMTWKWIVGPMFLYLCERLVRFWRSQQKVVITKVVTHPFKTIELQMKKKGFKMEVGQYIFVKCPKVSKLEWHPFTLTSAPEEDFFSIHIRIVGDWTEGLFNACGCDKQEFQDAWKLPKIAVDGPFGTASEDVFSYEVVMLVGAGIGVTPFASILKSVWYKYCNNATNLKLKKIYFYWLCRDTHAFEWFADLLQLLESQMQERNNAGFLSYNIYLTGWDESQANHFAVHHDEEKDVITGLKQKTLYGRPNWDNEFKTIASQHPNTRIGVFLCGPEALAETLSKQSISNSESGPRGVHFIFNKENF
# Chain of NADPH oxidase 4 (Homo sapiens) (Q9NPH5 whole entry, looked up): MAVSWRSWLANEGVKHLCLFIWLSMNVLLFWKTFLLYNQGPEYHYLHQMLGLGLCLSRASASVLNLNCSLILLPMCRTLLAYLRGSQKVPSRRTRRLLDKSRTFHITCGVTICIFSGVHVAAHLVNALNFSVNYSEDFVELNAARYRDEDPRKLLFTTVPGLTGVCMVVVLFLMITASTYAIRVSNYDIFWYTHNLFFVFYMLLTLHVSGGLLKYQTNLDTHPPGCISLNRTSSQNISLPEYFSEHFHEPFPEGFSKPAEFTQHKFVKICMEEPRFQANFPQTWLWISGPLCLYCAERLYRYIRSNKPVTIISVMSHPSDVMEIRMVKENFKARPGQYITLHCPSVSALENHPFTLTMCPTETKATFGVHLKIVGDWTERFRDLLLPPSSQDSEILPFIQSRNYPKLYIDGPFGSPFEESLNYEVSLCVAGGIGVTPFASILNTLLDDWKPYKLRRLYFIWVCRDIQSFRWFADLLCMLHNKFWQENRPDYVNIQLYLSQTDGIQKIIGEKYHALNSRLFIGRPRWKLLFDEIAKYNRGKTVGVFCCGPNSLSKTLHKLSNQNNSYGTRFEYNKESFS
# Chain of NADPH oxidase 5 (Homo sapiens) (Q96PH1 whole entry, looked up): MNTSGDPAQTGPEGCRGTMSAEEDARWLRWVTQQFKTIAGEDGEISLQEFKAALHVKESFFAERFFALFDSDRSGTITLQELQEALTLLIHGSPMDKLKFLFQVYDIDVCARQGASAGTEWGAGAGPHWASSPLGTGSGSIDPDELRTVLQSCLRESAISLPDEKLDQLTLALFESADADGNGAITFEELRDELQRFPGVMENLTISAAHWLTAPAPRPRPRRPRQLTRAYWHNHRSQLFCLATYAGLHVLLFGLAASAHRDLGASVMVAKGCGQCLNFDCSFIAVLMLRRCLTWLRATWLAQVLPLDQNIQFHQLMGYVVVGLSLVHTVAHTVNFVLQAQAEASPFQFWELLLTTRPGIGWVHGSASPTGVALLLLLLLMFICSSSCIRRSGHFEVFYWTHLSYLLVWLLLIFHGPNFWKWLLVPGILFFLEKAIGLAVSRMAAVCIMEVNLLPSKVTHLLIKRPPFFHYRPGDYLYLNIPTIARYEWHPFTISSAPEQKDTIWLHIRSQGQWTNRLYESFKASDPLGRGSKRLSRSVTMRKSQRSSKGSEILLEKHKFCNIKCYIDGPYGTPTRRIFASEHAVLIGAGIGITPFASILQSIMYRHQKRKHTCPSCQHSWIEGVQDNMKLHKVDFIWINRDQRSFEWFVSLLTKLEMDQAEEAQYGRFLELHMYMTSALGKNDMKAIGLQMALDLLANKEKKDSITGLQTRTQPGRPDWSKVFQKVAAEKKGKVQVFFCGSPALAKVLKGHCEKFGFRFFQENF
Structure (SMILES),z-score [1],composite z-score [2],z-score [3],z-score [4],z-score [5],z-score [6],z-score [7],z-score [8],z-score [9],z-score [10],z-score [11],z-score [12],z-score [13],z-score [14],z-score [15],z-score [16],z-score [17],z-score [18],z-score [19],z-score [20]
C#CCN([C@H](/C=C/C1CC1)[C@@H](O)Cc1ccccc1)[C@@H](Cc1ccccc1)C(=O)OC,1.3 (inactive),0.0531,2.62 (inactive),1.78 (inactive),-0.345 (inactive),1.28 (inactive),0.296,-0.293 (inactive),0.396 (inactive),-2.6,-0.509,-0.129,-0.0708,-1.2,-2.55,3.34,0.292 (inactive),-0.842,-1.33,3.31 (inactive)
CCCC=C(CCC)[C@@H](NC(=O)c1ccccc1)c1ccc(C(=O)OC)cc1,0.119 (inactive),1.29,-0.072 (inactive),0.502 (inactive),-0.0759 (inactive),-0.289 (inactive),3.85,-3.83 (inactive),-3.23 (inactive),-1.45,-0.185,0.921,-0.535,-0.355,-1.08,-1.59,0.131 (inactive),-0.515,-1.12,0.18 (inactive)
CC[C@H](C)C(=O)O[C@H]1CC[C@]2(C)C3=C(CCC2C1(C)C)[C@]1(C)CC[C@H]([C@H](C)CCCC(C)C)[C@@]1(C)CC3 (stereo not given in full),2.16 (inactive),-0.142,-0.223 (inactive),-0.121 (inactive),-0.589 (inactive),-0.136 (inactive),0.231,-0.371 (inactive),-0.0141 (inactive),-0.162,1.18,0.265,0.469,0.223,-1.06,2.01,-0.959 (inactive),-0.509,0.628,0.809 (inactive)
COCCOC(=O)N1C(=O)[C@@]2(c3cc(C#Cc4ccc(OC)cc4)ccc31)[C@H](C(=O)Nc1nc3ccccc3s1)[C@H]1C(=O)O[C@H](c3ccccc3)[C@H](c3ccccc3)N1[C@@H]2c1ccccc1OCCO,2.47 (inactive),-0.295,8.82 (active),0.873 (inactive),0.953 (inactive),0.514 (inactive),0.486,1.13 (inactive),0.337 (inactive),1.45,-0.49,1.31,0.195,-1.35,-0.213,-2.46,3.66 (inactive),-0.678,-0.881,0.027 (inactive)
CCN(CC)c1ccc(N2CC=CC34O[C@@H]5C=CCOC(=O)[C@@H]5[C@H]3C(=O)N(CCO)[C@@H]4C2=O)cc1 (stereo not given in full),1.51 (inactive),0.0434,0.116 (inactive),0.0907 (inactive),0.714 (inactive),-0.0665 (inactive),-0.221,-0.0361 (inactive),0.364 (inactive),0.613,1.22,0.273,0.662,-0.783,0.38,0.396,0.537 (inactive),-0.0585,0.0601,0.588 (inactive)
